Each structure is given as a SMILES string. This is part of a sample that, as a whole, favours compounds with a hit. Of some 83,000 tested, about 20% had one in any assay.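 Compound tested at a single concentration for 48 hours in 96-well plates; a percent growth value below 10 was scored as active.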 Values without a mark were called inactive. Activity calls are given as the source filed them.

For this experiment, the system named is M14 melanoma. In words: NCI-60 one-dose screen, 48 h (100 = growth as untreated, 0 = no growth, -100 = all killed). The settings on record: 10 µM unless noted.
Regarding `COc1cc(-c2nn(C(C)(C)C)cc2-c2ccnc(NCCCNS(=O)(=O)c3cccc(F)c3)n2)ccc1Cl`, the growth was 80%.
Consider `Cc1ccc2c(c1)C(=O)/C(=C/c1cccc(F)c1)S2`, for which the growth is 109%.
`CCCC(=O)NC(c1cccnc1)c1cc(C(C)(C)C)c2cccnc2c1O` (stereo unspecified): the growth was 3.19% (active).
Under `CCN(CC)CCn1c2ccc(O)cc2c2sc3cc(OC)ccc3c(=O)c21` stands 0.234% (active); under `Cn1cc(-c2nc(N)nnc2-c2c[nH]c3ccccc23)c2cc(Br)ccc21`, 6.36% (active); under `C=C(C)[C@@H]1CC[C@]2(COCCCNCCC#N)CC[C@]3(C)[C@H](CC[C@@H]4[C@@]5(C)CC[C@H](OCCCNCCC#N)C(C)(C)[C@@H]5CC[C@]43C)[C@@H]12`, 75.3%.
In the case of `CCNC(=O)N1CCc2cc(OC)c(OCCc3ccc(OC)c(N)c3)cc2C1c1ccc(C)cc1C` (stereo unspecified), the growth was 16.5%.
Under `CC1(C)CC[C@]2(C(=O)N3CCOCC3)CC[C@]3(C)C(=CC[C@@H]4[C@@]5(C)C/C(=C/c6ccccn6)C(=O)C(C)(C)[C@@H]5CC[C@]43C)[C@@H]2C1` stands 77.9%; under `O=C(Nc1nc2ccc([N+](=O)[O-])cc2s1)Nc1ccccc1Br`, 54.5%; under `CC1=N[C@@H]2CN(C(=O)OC(C)(C)C)C[C@@H]2n2c1cc1ccccc1c2=O`, 97.7%.
As to `Cc1[nH]c(C(=O)Nc2ccccc2OCc2cccc(C(=O)N3CCC[C@@H](N)C3)c2)c(Cl)c1Cl`, the growth is -85.7% (active).
Regarding `Cc1cc(-c2ccc(Cl)cc2)n(Cc2nnc(SCC(=O)Nc3ccc(S(N)(=O)=O)cc3)n2-c2ccc([N+](=O)[O-])cc2)n1`, the growth is 85.5%.
Under `Cc1c(F)cc(C(N)=O)cc1NCC(=O)Nc1ccc([N+](=O)[O-])cc1` stands 99.1%; under `COc1cc(-c2ccc3ncnc(NCc4ccccc4)c3c2)cnc1OC`, 86.2%.
As to `CCNC(=O)N1CCc2cc(OC)c(OCCc3ccc(OC)c(N)c3)cc2C1c1cc(C)c(C)cc1C` (stereo unspecified), the growth is 27.9%.
Regarding `O=C1[C@H]2Cc3c([nH]c4ccccc34)[C@@H](c3ccc(Br)cc3)N2C(=O)CN1C1CCN(CC2CCCCC2)CC1`, the growth was -77.2% (active).
The same measure for `COC(=O)c1ccc(NC2=C/C(=N/S(=O)(=O)c3ccc(C(=O)O)cc3)c3ccccc3C2=O)cc1`: 67.4%; for `COc1ccc(CCOc2cc3c(cc2OC)CCN(C(=O)NCc2cocn2)C3c2ccc(C)cc2C)cc1` (stereo unspecified): 11.7%.
Under `Cc1ccc(C(=O)NN2C(=O)/C(=C/C=C/c3ccco3)SC2=S)cc1` stands 99.8%; under `COc1ccc(/C=C/C(=O)c2cccc(NC(=O)CSc3nc4ccccc4c(=O)n3-c3ccccc3)c2)cc1OC`, 102%.
For the compound `C[C@H]1c2[nH]c3ccccc3c2C[C@H]2C(=O)N(CCCCCCC(=O)NO)CC(=O)N21`, the growth was 91.4%.
Take `C=CCOc1cccc(/C=C2\SC(=S)N(C3CC(=O)N(c4ccc(Br)cc4)C3=O)C2=O)c1` (stereo unspecified): the growth was 106%.
In the case of `CC(C)(C)c1ccc(-c2nnc(-c3nc4ccccc4nc3Cl)o2)cc1`, the growth was 93.1%.
The same measure for `Nc1nc(-c2cccc([N+](=O)[O-])c2)c(N=Nc2ccc(Br)cc2)s1`: -75.4% (active); for `CCNC(=O)N1CCc2cc(OC)c(OCCc3ccc(OC)cc3)cc2C1c1ccc(OC)cc1C` (stereo unspecified): 20%.
The same measure for `COc1ccc(-c2nc(C(Cl)Cl)nc3cc(-c4ccccc4)nn23)cc1`: -69% (active).
